Hits are enriched below; roughly 11% of the tested compounds scored in any of these assays.
Pf growth 48h = P. falciparum growth inhibition at 48 hours (one generation). P. falciparum luciferase growth in erythrocytes, 48 h. Potency, µM (series often up to 28.7 µM), inactives show top-dose activity change, negative = inhibition, hits mostly inhibitors. 310,000 compounds, 5.9% hits; note: % is set by controls: 0 for no effect and ±100 for the full control effect
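Read-out is firefly luciferase luminescence from an integrated reporter in P. falciparum, so falling signal marks reduced parasite growth. Infected erythrocytes were at 2% hematocrit and 0.1% parasitemia (final) in Albumax-supplemented RPMI 1640.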
NS1 inh = inhibitors of influenza NS1 protein function. AID 2326. Potency, µM (top dose mostly 46.1 µM), for inactives: at the top dose activity, positive = more growth. 270,000 compounds, 0.4% hits; calls by dose curve; note: actives are rising curves; nearly all actives have a fitted effect of over 50% in size
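Read-out: OD600 growth recovery of NS1-expressing budding yeast. Cells grown overnight at 30C in -URA glucose medium, washed, resuspended and diluted 1:100 in 2% galactose assay medium, pH 6.0. Same strain lacking NS1 served as positive control.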
Pf growth 96h = P. falciparum growth inhibition at 96 hours. Potency, µM (series often up to 28.7 µM), inactives show top-dose activity change, negative = inhibition, usual class: inhibitors. P. falciparum luciferase reporter growth, 96 h. 320,000 compounds, 6.9% hits; note: % is set by controls: 0 for no effect and ±100 for the full control effect
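Erythrocytes infected with luciferase-expressing P. falciparum were dispensed at 2% hematocrit and 0.05% parasitemia (final), then incubated with compounds 96 hours at 37 C in 5% CO2. Luminescence after detection reagent addition reported growth.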
Sm TGR block = S. mansoni TGR enzyme inhibition; 360,000 compounds, 3% hits; purified TGR, DTNB reduction, TNB absorbance 405 nm; Q962Y6; Potency, µM (top dose mostly 114 µM), for the others: top-dose activity change, negative = inhibition, most hits filed as inhibitors; note: % is set by controls: 0 for no effect and ±100 for the full control effect; nearly all actives have a fitted effect of over 60% in size
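Kinetic colorimetric format: TGR-catalysed, NADPH-driven DTNB reduction monitored via TNB absorbance. Enzyme dispensed at 20 nM; compound exposure 15 min at room temperature before reaction start.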
AMA1-RON2 inh = disrupts binding of P. falciparum AMA1 to RON2; AlphaScreen AMA1-biotinylated RON2 peptide binding; Potency, µM (series often up to 58.2 µM), without a hit: at the highest dose activity change, negative = inhibition, usual class: inhibitors; 360,000 compounds, 0.2% hits;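 note: 0% = vehicle wells and -100% = peptide control; nearly all actives have a fitted effect of over 45% in size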
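AMA1 (3D7) with his tag at 25 nM final met compounds first, then biotinylated RON2 peptide at 25 nM; detection used donor plus acceptor beads, 10 µg/mL apiece, read by AlphaScreen after 30 min at room temperature.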
Numbers without * were called inactive; i = inactive; ? = inconclusive; nt = no result given; [ ] = remark or other dose. Unless noted, calls come from the whole dose curve; as a rule, active = well fitted curve in the direction sought with a large enough effect; inconclusive = small, poorly fitted or top-dose-only effect, or another doubt; inactive = no such curve, though single readings can be large; an effect the other way counts as inactive or inconclusive. Potency is the fitted concentration of half-maximal effect.

SMILES	Pf growth 48h	NS1 inh	Pf growth 96h	Sm TGR block	AMA1-RON2 inh
Cc1ccc(S(=O)(=O)NCC(=O)OC(C(=O)c2ccccc2)c2ccccc2)cc1 (stereo unspecified)	?	-49%	?	18%	3.2µM*
COc1ccc(OCc2cc(C(=O)N(C)Cc3cc(C4CC4)n[nH]3)no2)c(Cl)c1	9.3µM*	-14%	-21%	?	9%
CCC(NC(=O)CCc1c(C)c2cc3c4c(oc3cc2oc1=O)CCCC4)C(=O)O (stereo unspecified)	-16%	5%	8%	7%	-14%
S=C(NCc1ccc(Cl)cc1)Nc1ccccc1	0%	?	-7%	?	-20%
Cn1ncc2c(NCc3ccc(Cl)cc3)ncnc21	nt	nt	nt	14%	nt
CC1CCCC(NC(=O)CNCc2ccccc2F)C1C (stereo unspecified)	10%	nt	31%	5%	-3%
O=C(CN1C(=O)c2ccccc2C1=O)NCC1CCCO1 (stereo unspecified)	12%	-1%	?	-10%	1%
c1ccc(CN2C3=NCCCN3c3ccccc32)cc1	8.3µM*	2%	52%	-11%	0%
COc1ccc(Cn2nnnc2C(C(C)C)N2CCN(c3ccccc3OC)CC2)cc1 (stereo unspecified)	4.7µM*	-35%	15%	8%	-14%
CCCOc1ccccc1NC(=O)/C=C/C(N)=O	nt	-222%	8%	3.2µM*	-2%
O=C(CNc1cccc(C(F)(F)F)c1)Nc1cccc(S(=O)(=O)N2CCCC2)c1	?	nt	?	-13%	-17%
COc1ccccc1C(=O)Nc1cc(Cl)ccc1-n1cncn1	?	-3%	?	9%	-7%
CC1(C)N=C(N)N=C(N)N1c1ccc(CCCCc2ccccc2)cc1	nt	nt	nt	nt	-3%
CC1CN(C(=O)COC(=O)/C=C/c2ccccc2)CC(C)O1 (stereo unspecified)	nt	nt	nt	nt	-4%
COc1ccc(/C=N/N2CCN(C)CC2)c(OC)c1OC	0%	nt	-17%	50µM*	0%
COc1ccc(Cn2nnnc2C(c2ccncc2)N2CCOCC2)cc1 (stereo unspecified)	24%	-10%	?	25µM*	4%
CN(C)CCC(=O)N1c2ccccc2Sc2ccc(Cl)cc21	?	0%	16%	nt	-5%
CCN(CC(=O)Nc1ccc2c(c1)OCCO2)C(=O)c1ccccc1Br	nt	nt	nt	nt	11%
COc1ccc2[nH]c(C)c(C(=O)CN3CC(C)OC(C)C3)c2c1 (stereo unspecified)	-17%	6%	?	-10%	12%
Cc1ccc2c(c1)c1c(n2CCc2ccc(C)nc2)CCN(C)C1	15µM*	nt	2.1µM*	5%	nt
O=C(NNc1cccc(Cl)n1)Nc1ccccc1	13%	16%	107%	-21%	-2%
O=C(Nc1cccc(F)c1)NC1CCN(Cc2ccccc2)CC1	?	-3%	11%	-6%	-12%
Cc1cc(F)ccc1S(=O)(=O)N(C(=O)c1ccncc1)c1ccc(OC(=O)c2ccncc2)cc1	-18%	-6%	?	45%	0%
COc1cc2c(=O)n(CCC(=O)NCC3CCCO3)c(=O)n(CC(=O)Nc3c(C)cccc3C)c2cc1OC (stereo unspecified)	nt	nt	nt	-3%	nt
CCOC(=O)c1c(O)c(O)c(C(=O)OCC)n1-c1ccccc1	12%	1%	27%	40µM*	?
SMILES	Pf growth 48h	NS1 inh	Pf growth 96h	Sm TGR block	AMA1-RON2 inh
CCc1nc(N2CCN(C(=O)c3ccccc3)CC2)c(C#N)c2c1COC(C)(C)C2	9.3µM*	-15%	?	0%	-9%
COc1ccccc1N1CCN(C(=O)c2c(-c3c(F)cccc3Cl)noc2C)CC1	?	-16%	12µM*	-1%	0%
N#CC1=C(N)Oc2n[nH]c(-c3ccccc3)c2C1c1ccncc1 (stereo unspecified)	-15%	-2%	-1%	2%	-3%
Cc1ccc(Cn2ccnc2SCC(=O)Nc2ccc3c(c2)OCO3)cc1	nt	nt	nt	-1%	nt
OC(c1ccccc1)(c1ccc(F)cc1)C(c1ccccc1)N1CCOCC1 (stereo unspecified)	38%	-21%	6.6µM*	10%	-2%
CC(Sc1ccsc1[N+](=O)[O-])C(=O)NCc1ccco1 (stereo unspecified)	-9%	nt	-14%	22µM*	13%
Cc1ccc(-c2nc3nc(C)cc(Nc4ccccc4O)n3n2)cc1	nt	nt	nt	-19%	nt
CCc1nn2c(=O)cc(COC(=O)c3ccccc3NC(=O)COc3ccc(C)c(C)c3)nc2s1	nt	nt	nt	2%	nt
CC(=C/c1ccco1)/C=N/NC(=O)Cc1cccn1C	-65%	9%	16%	45µM*	7%
COc1cc(NC(=O)CN2CCN(CC(=O)Nc3ccccc3OC)CC2)cc(OC)c1	-20%	4%	9%	-25%	5%
CCOC(=O)C1(CCOc2ccccc2)CCN(Cc2ccc3c(c2)OCCO3)CC1	?	-9%	4%	0%	-5%
Cc1cccn2c(=O)nc(SCC(=O)NCc3ccccc3)nc12	2%	nt	-9%	0%	0%
COc1ccc(CSc2nc3ccccc3c(=O)n2CCCN2CCOCC2)cc1F	?	nt	8.3µM*	9%	-18%
CCC(=O)N1CCC(C)(C(=O)Nc2ccc3c(c2)OCO3)C1 (stereo unspecified)	nt	nt	nt	nt	7%
CC1(C)Cc2c(C#N)c(N3CCOCC3)nc(-c3ccccc3)c2CO1	10µM*	-9%	?	-13%	53%
COc1ccc(C(=O)OCC(=O)NCc2ccco2)cc1OC	-6%	2%	16%	35µM*	-4%
CC(C)c1ccc(NC(=O)Nc2nc(C(N)COCc3ccccc3)cs2)cc1 (stereo unspecified)	nt	nt	nt	nt	3%
COc1cccc(-c2ncnn2-c2sc3c(c2C#N)CCCCC3)c1OC	nt	nt	nt	5%	nt
Oc1ccc(Br)cc1-c1cc(-c2ccc(Cl)cc2)n[nH]1	1.2µM*	3%	nt	3%	87%
O=C(C[n+]1cc(-c2ccccc2)n2c1CCC2)Nc1nc(-c2ccccc2)cs1	?	2%	?	-7%	-4%
CCn1cc(/C=N\NC(=O)c2cc(-c3ccccc3OC)nc3ccccc23)c(C)n1	1.7µM*	-24%	1.9µM*	-3%	6%
COc1cc(CN2CCN(C(O)(c3ccccc3)c3ccccc3)CC2)cc(OC)c1OC	?	3%	?	-12%	-18%
Cc1ccc(S(=O)(=O)N2CCOC23CCN(C(=O)c2cc(Cl)ccc2Cl)CC3)cc1	?	-60%	-10%	-14%	-7%
CC1CC(C)CN(C(=O)Cn2c(=O)n(CCCCC(=O)NC3CCCC3)c(=O)c3ccccc32)C1 (stereo unspecified)	-20%	-3%	13%	28µM*	0%
CN(NS(C)(=O)=O)c1c(C#N)c(C(F)(F)F)nn1C	i	nt	9%	1%	1%
COC(=O)c1[nH]c2cc(OC)ccc2c1NC(=O)CCN1CCN(c2cccc(C)c2C)CC1	2.6µM*	-71%	-5%	5%	-1%

Assay outcomes as filed in PubChem BioAssay.
